Assay results: paper PMC4336329 (PLoS ONE, 2015)
The campaign covered roughly 310,000 compounds. About 14,000 (4.5%) showed an effect of 50% or more. Effects have a minus sign here. Shown is part of a subset that was picked to be rich in strong results.

Each molecule was assayed against human ether-à-go-go-related gene (hERG) potassium channel (human, UniProt Q12809) (assay: primary screen, population patch clamp on CHO cells stably expressing hERG; higher = less effect of the substance).
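Further: peak tail current of the secondary pulse compared with the same well before compound.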

Sequence of human ether-à-go-go-related gene (hERG) potassium channel (Q12809 whole entry, looked up): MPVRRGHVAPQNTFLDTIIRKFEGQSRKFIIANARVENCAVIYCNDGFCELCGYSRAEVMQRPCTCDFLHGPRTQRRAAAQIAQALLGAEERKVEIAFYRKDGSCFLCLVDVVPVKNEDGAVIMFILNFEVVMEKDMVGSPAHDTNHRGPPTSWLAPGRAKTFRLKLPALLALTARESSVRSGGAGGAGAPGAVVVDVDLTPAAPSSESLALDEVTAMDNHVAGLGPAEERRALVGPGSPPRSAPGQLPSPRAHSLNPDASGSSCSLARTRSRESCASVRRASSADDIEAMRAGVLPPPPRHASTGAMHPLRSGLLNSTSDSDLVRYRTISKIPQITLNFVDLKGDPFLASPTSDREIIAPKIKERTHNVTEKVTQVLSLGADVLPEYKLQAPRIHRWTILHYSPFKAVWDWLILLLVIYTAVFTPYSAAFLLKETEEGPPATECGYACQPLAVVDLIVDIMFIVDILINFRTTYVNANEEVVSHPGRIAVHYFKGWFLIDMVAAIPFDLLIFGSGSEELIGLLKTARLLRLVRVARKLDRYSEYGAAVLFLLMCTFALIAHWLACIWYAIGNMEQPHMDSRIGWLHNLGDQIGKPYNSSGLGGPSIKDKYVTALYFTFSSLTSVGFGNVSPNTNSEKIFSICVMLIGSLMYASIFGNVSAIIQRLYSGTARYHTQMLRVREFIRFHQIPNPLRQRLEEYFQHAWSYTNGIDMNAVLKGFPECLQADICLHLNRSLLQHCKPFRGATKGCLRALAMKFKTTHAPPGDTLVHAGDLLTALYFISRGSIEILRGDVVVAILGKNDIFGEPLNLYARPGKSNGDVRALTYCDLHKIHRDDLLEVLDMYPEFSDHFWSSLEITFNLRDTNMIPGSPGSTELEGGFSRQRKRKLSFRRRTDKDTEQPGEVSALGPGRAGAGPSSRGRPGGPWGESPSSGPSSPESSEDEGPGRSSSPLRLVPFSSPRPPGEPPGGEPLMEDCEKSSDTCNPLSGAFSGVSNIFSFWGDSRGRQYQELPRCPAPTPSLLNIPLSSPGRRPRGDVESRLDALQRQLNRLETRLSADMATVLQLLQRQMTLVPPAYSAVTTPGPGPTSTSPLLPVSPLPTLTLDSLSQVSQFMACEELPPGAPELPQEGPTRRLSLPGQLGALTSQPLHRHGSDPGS

Row | SMILES | hERG current change (%, negative = inhibition) at 10uM [%]
1 | Cc1ccccc1NC(=O)Cn1nnc(S(=O)(=O)c2ccc(C(C)(C)C)cc2)c1N | 4.35
2 | NC(=O)c1ccccc1NC(=O)CSc1cn[nH]n1 | 13.2
3 | CCOC(=O)C1(Cc2ccccc2C)CCCN(C(=O)CN2CCCCC2=O)C1 (stereo not drawn) | 14.8
4 | Oc1ccc(C[C@@H]2CNCCN2CCc2cccc3ccccc23)cc1 | -64.5
5 | O=C(CSc1nnc(Nc2ccccc2)s1)NCC1CCCO1 (stereo not drawn) | -1.51
6 | Cc1ccc(C(C(=O)NC2CCCCC2)N(Cc2ccco2)C(=O)C2COc3ccccc3O2)o1 (stereo not drawn) | -6.27
7 | O=C(c1ccc(-c2cccc(C(F)(F)F)c2)o1)N1CCOCC1 | -21.8
8 | O=C(O)c1ccccc1C(=O)NCCCn1ccnc1 | 18.4
9 | Cc1nnc(-c2cnn(C)c2N)n1Cc1ccc2c(c1)OCO2 | 5.96
10 | O=C(NCc1ccccn1)c1ccccc1OCc1ccc(Cl)cc1Cl | -1.04
11 | Cc1cc2c(sc3c(C)ccc(C)c32)c(C)n1.Cl | 3.48
12 | CCN(CC)S(=O)(=O)c1cccc(-c2n[nH]c(=S)n2C)c1 | -51.8
13 | Cc1cc(C)n(C(=O)CNC(=O)c2ccco2)n1 | 11.9
14 | CCOC(=O)CNC(=O)c1nn(-c2cccc(OC)c2)c(=O)c2ccccc12 | -22.9
15 | C[n+]1ccccc1COc1ccc(C(C)(C)C)cc1.Cc1ccc(S(=O)(=O)[O-])cc1 | 2.84
16 | O=C(COc1ccc(C(=O)c2ccc(F)cc2)cc1)NCc1ccc(F)cc1 | 4.49
17 | O=C(CSc1ncn[nH]1)Nc1ccc(S(=O)(=O)N2CCCC2)cc1 | 14.5
18 | O=S(=O)(Nc1ccc(Cl)cc1)c1cccc2cccnc12 | 12.8
19 | Cc1c(CN2CCC(CO)(CCOc3ccccc3)CC2)[nH]c2ccc(Cl)cc12 | -71
20 | CC(C)Cc1nc2oc3c(NCC(C)O)ncnc3c2c2c1CCCC2 (stereo not drawn) | -7.54
21 | CCn1c(Cc2c(C)[nH]c3ccccc23)nnc1SCC(N)=O | 13.4
22 | COc1ccc(-c2nc(C#N)c(N3CCC(C(N)=O)CC3)o2)cc1OC | -10.3
23 | Cc1ccc2c(c1)CCCN2N=O | 0.938
24 | CCn1c(SC)nnc1-c1sc2cc(Cl)ccc2c1Cl | -55.4
25 | CCOC(=O)C1CCN(CCCSc2ccc(C)cc2)CC1.Cl | -71
26 | Cn1c(NCc2ccco2)nc2c1c(=O)n(Cc1ccc(Cl)c(Cl)c1)c(=O)n2C | -15.6
27 | CCN1CCN(c2ccc(S(=O)(=O)N3CCOCC3)cc2NC(=O)COc2ccc(F)cc2Cl)CC1 | -24.4
